Several values for one entry are separate records, joined by “and”; a condition that tells them apart may be missing. Identical values can stand only once. Records with an inconclusive call do not appear. Activity calls are given as the source filed them. The call rests on the fitted dose curve; in most records, active means well fitted inhibition curve with a large enough effect in the repeat runs; inconclusive means weak or mixed curves; inactive means no such curve, though single readings can be large or run the other way.

Among the data in PubChem BioAssay (Tox21) are Potency values, retold here.
Potency means the concentration at half of the fitted maximal effect.

Sequence of Cytochrome P450 2C19 (Homo sapiens) (P33261 whole entry, looked up): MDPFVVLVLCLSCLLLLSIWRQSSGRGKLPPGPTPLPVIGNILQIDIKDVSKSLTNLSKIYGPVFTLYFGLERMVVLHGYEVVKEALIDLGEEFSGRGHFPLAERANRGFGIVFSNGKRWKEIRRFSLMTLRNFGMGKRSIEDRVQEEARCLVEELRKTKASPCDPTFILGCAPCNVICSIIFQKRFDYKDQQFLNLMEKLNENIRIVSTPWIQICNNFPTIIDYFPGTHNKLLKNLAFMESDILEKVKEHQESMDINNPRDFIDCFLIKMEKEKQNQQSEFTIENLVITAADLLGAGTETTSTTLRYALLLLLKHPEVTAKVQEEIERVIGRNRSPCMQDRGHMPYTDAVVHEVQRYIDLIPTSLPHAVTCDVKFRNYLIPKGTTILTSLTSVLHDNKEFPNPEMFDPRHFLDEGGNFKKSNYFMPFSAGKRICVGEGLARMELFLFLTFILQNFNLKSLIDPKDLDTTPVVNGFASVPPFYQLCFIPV

The test concerns the target Cytochrome P450 2C19 (Homo sapiens) (UniProt P33261). The test is described as follows: Cytochrome P450 Family 2 Subfamily C Member 19 (CYP2C19) small molecule antagonists: luciferase reporter qHTS assay (AID 1671197). Further: nearly all actives have a fitted effect of over 65% in size. The conditions noted are these: P450-Glo CYP2C19 enzyme, luciferin luminescence, 1 h; series mostly up to 52.9 µM. An excerpt:
National Center for Advancing Translational Sciences [NCATS]
U.S. Environmental Protection Agency [EPA]
National Institutes of Environmental Health Sciences [NIEHS]
National Toxicology Program [NTP]
U.S. Food and Drug Administration [FDA]
Cytochrome P450 (CYP) enzymes are membrane-bound hemeproteins that play a key role in metabolism of drugs and xenobiotics. Evaluation of the effect of chemicals on CYP isozymes is useful to minimize the adverse drug reactions and toxicities in drug development process. Tox21 chemicals were tested for their effect on CYP enzyme activities by using P450-Glo (TM) screening systems (Promega Corporation, Madison, WI). These systems provide a luminescent method containing proluciferin substrates and are converted to luciferin products by CYP isozymes. The luciferin products formed are detected with a luciferin detection reagent, and the amount of light produced is proportional to CYP activity. P450-Glo (TM) CYP2C19 screening system (Catalog. No. V9880) was used to detect the compounds that interfere in CYP2C19 activity. The positive control compound used for CYP2C19 assay is ketoconazole (Sigma-Aldrich, St. Louis, MO).
Tox21 Assay Protocol Summary:
Two ul of enzyme-substrate mix was dispensed into medium binding white/solid 1536-well plates (Greiner Bio-One North America Inc., Monroe, NC) using a BioRaptr Flying Reagent Dispenser (FRD, Beckman Coulter, Brea, CA). Compounds dissolved in DMSO and positive control (ketoconazole) were transferred to the assay plates at 23 nl using a Pintool station (Wako, San Diego, CA). The assay plates were incubated at room temperature for 10 min. Then 2 ul of NADPH regeneration solution was added to each well of the assay plates using an FRD and incubated at 37C for 1 h. The reaction was stopped by adding 4 ul of detection reagent using an FRD and after 20 min incubation at room temperature the luminescence signal was measured using a ViewLux plate reader (Perkin Elmer, Shelton, CT). Data were expressed as relative luminescence units.
For `CN(C)c1ccc(SC#N)cc1`, the Potency was 35.6 µM (active).

For the molecule `Clc1ccc2nsnc2c1NC1=NCCN1`, the Potency entry was “inactive”.

In the case of `COCCCC/C(=N\OCCN)c1ccc(C(F)(F)F)cc1`, the Potency was 0.692 µM (active).

Regarding `CCCN(CCC)C(=O)C(CCC(=O)OCCCN1CCN(CCOC(=O)Cc2c(C)n(C(=O)c3ccc(Cl)cc3)c3ccc(OC)cc23)CC1)NC(=O)c1ccccc1` (stereo not given), the Potency was 8.71 µM (active).

Take `Cc1cccc(S(=O)(=O)O)c1C`: the Potency result is “inactive”.

Regarding `CCCCN1CCCC[C@H]1C(=O)Nc1c(C)cccc1C`, the Potency result was “inactive”.

On to `CC[C@@]1(O)C(=O)OCc2c1cc1n(c2=O)Cc2cc3c(CN(C)C)c(O)ccc3nc2-1`, for which the Potency entry was “inactive”.

For the molecule `Fc1ccc(C(c2ccc(F)cc2)N2CCN(C/C=C/c3ccccc3)CC2)cc1`, the Potency result was “inactive”.

Regarding `Oc1cccc2cc3cccc(O)c3c(O)c12`, the Potency is 35.7 µM (active).

Consider `CCCCCCCCCCCCCCCS(=O)(=O)Oc1ccccc1`, for which the Potency was 4.36 µM (active).

Consider `O=CC=C(c1ccccc1)c1ccccc1`, for which the Potency is 18 µM (active).

As for `CC(=O)SC[C@@H](Cc1ccccc1)C(=O)NCC(=O)OCc1ccccc1`, the Potency is 0.617 µM (active).

Consider `Cc1c(C)c2c(c(C)c1OC(=O)CCC(=O)O)CC[C@@](C)(CCC[C@H](C)CCC[C@H](C)CCCC(C)C)O2`, for which the Potency result was “inactive”.

For the molecule `Oc1ccc2cc(SSc3ccc4cc(O)ccc4c3)ccc2c1`, the Potency is 35.6 µM (active).

With `CCCCN(CCCC)C(=O)N(CCCC)CCCC`, the Potency result is “inactive”.

For the molecule `CCCCCCCCCCCC(=O)NCCCN(C)C`, the Potency is 20 µM (active).

As for `CCCCCCCCCCCCCC[P+](CCCC)(CCCC)CCCC` (tested in a mixture with another compound), the Potency was 17.9 µM (active).

For the molecule `Cc1cc(O)c2ccccc2c1O`, the Potency is 11 µM (active).

`Oc1cc2ccccc2c2ccccc12`: the Potency was 1.12 µM (active).

As for `CCC(Cl)C(Cl)C(Cl)CC(Cl)C(Cl)C(C)Cl` (stereo not given), the Potency was 1.26 µM (active).

Consider `Nc1nc2ccccc2n1Cc1ccc(F)cc1`, for which the Potency was 15.5 µM (active).

Take `CC/C(=C(\c1ccc(O)cc1)c1ccc(OCCN(C)C)cc1)c1ccccc1`: the Potency is 44.9 µM (active).

Take `Nc1ccc2c3c(cccc13)-c1ccccc1-2`: the Potency was 18 µM (active).

Regarding `Cc1cccc(CN2CCN(C(c3ccccc3)c3ccc(Cl)cc3)CC2)c1` (stereo not given), the Potency was 8.71 µM (active).

Take `NNc1nc(-c2ccc([N+](=O)[O-])cc2)cs1`: the Potency was 5.03 µM (active).

Consider `O=C(Nc1ccc(Oc2ccc(Cl)cc2)c(Cl)c1)c1cc(I)cc(I)c1O`, for which the Potency result is “inactive”.

In the case of `CCOC(=O)O[C@H](C)OC(=O)c1ccc2c(c1)cc(C(=O)NC1CCN(C(C)C)CC1)n2Cc1cc(-c2ccc(Cl)s2)on1`, the Potency was 46.9 µM (active).

As to `CN1CCC(Nc2ncc3ncnc(Nc4ccc(F)c(Cl)c4)c3n2)CC1`, the Potency result is “inactive”.

For the molecule `Cc1cc(O)c(C(C)(C)C)cc1Sc1cc(C(C)(C)C)c(O)cc1C`, the Potency was 0.398 µM (active).

For `CCCCCCCC[N+](CCCCCCCC)(CCCCCCCC)CCCCCCCC`, the Potency is 22.4 µM (active).

As for `O=C(OCC1CO1)C1CCCCC1C(=O)OCC1CO1` (stereo not given), the Potency was 56.5 µM (active).

As to `O=C(N/N=C/c1ccccc1O)c1ccncc1`, the Potency was 4.9 µM (active).

Turning to `C=CC(=O)OCC(CO)(COC(=O)C=C)COC(=O)C=C`, the Potency is 25.3 µM (active) and 22.4 µM (active).

Take `Oc1ccc(C2(c3ccc(O)cc3)CC3CC2C2CCCC32)cc1` (stereo not given): the Potency was 30.5 µM (active).

As to `O=C1Cc2cc(CCN3CCN(c4nsc5ccccc45)CC3)c(Cl)cc2N1`, the Potency is 21.9 µM (active).

Take `NC(=O)N1C(=O)C(C(=O)c2cc(Cl)cs2)c2cc(F)c(Cl)cc21` (stereo not given): the Potency was 79.6 µM (active).

Regarding `CC(C)C(C)(C)C(C)(C)C(C)(C)S`, the Potency is 39.9 µM (active).

As for `O=C(Oc1cccc2cccnc12)c1ccccc1`, the Potency result is “inactive”.

In the case of `[Cl][Bi]([Cl])([c]1ccccc1)([c]1ccccc1)[c]1ccccc1`, the Potency is 0.445 µM (active).

Regarding `CN(C)[C@@H]1C(=O)C(C(N)=O)=C(O)[C@@]2(O)C(=O)C3=C(O)c4c(O)cccc4C[C@H]3C[C@@H]12`, the Potency entry is “inactive”.
